The target in assay [1] is Glucocorticoid receptor (Homo sapiens) (UniProt P04150). Put plainly: ATG_GR_TRANS: Attagene TRANS-FACTORIAL HepG2 Assay for human Glucocorticoid Receptor (GR) (AID 2282978).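 Note: activators score as hits since higher reporter transcript over DMSO is fitted.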 To be noted: HepG2 Attagene TRANS GR reporter, mRNA transcription. In outline:
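Measurement of GAL4-UAS-driven reporter mRNA in human HepG2 liver cells 24 h post-dosing, using RT-PCR with fluorescent labelling and capillary electrophoresis; the transfected constructs report exogenous NR-GAL4 chimera activity, fitted upward against DMSO.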

The target in assay [2] is Bile acid receptor (Homo sapiens) (UniProt Q96RI1). The assay is described as follows: ATG_FXR_TRANS: Attagene TRANS-FACTORIAL HepG2 Assay for Farnesoid X Receptor (FXR) (AID 2282979).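 Note: hits raise reporter mRNA above DMSO so AC50 marks FXR activation.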 To be noted: HepG2 Attagene TRANS FXR-GAL4 reporter transcription. The gist of the method: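 HepG2 cells were transiently transfected with GAL4-UAS reporters driven by chimeric NR-Gal4 proteins and dosed for 24 h. Reporter mRNA was quantified by RT-PCR, fluorescent labelling, HpaI digestion and capillary electrophoresis, with gain of signal scored versus DMSO.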

For assay [3], the target named is Oxysterols receptor LXR-alpha (Homo sapiens) (UniProt Q13133). Put plainly: ATG_LXRa_TRANS: Attagene TRANS-FACTORIAL HepG2 Assay for human Liver X Receptor alpha (LXRa) (AID 2282980). To be noted: HepG2 Attagene TRANS reporter, LXRa transactivation. In outline:
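HepG2 cells transiently transfected with GAL4-UAS reporter units for chimeric NR-Gal4 proteins, exposed to chemicals for 24 h. Reporter mRNA quantified by RT-PCR and capillary electrophoresis; gain of signal fitted relative to DMSO.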

The target of assay [4] is Oxysterols receptor LXR-beta (Homo sapiens) (UniProt P55055). Put plainly: ATG_LXRb_TRANS: Attagene TRANS-FACTORIAL HepG2 Assay for human Liver X Receptor beta (LXRb) (AID 2282981). To be noted: HepG2 Attagene TRANS GAL4-LXRb reporter, mRNA. In outline: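 After 24 h chemical treatment of transfected HepG2 cells carrying exogenous NR-Gal4 chimeras, reporter mRNA was quantified by fluorescent RT-PCR and capillary electrophoresis; activity taken as increase over DMSO controls.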

In assay [5] the target is Hepatocyte nuclear factor 4-alpha (Homo sapiens) (UniProt P41235). The assay is described as follows: ATG_HNF4a_TRANS: Attagene TRANS-FACTORIAL HepG2 Assay for human Hepatocyte Nuclear Factor 4 alpha (HNF4a) (AID 2282982). The following applies: HepG2 HNF4a transactivation reporter, mRNA readout. The gist of the method: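 Activity of an exogenous HNF4a–Gal4 fusion scored as induced GAL4-UAS reporter transcripts after 24 h chemical exposure of transfected human HepG2 cells. Read-out via RT-PCR with 6-FAM labelling and capillary electrophoresis; rise over DMSO baseline.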

A short description of assay [6]: ATG_M_06_TRANS: Attagene TRANS-FACTORIAL HepG2 Assay for M06 Transcription Factor (Internal Marker) (AID 2282983).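 For AC50: potency for rise in reporter mRNA above DMSO baseline.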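 For outcome: reporter transcript level by RT-PCR then capillary electrophoresis fluorescence.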 To be noted: HepG2 Attagene TRANS M06 internal marker reporter. In outline:
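mRNA levels of a reporter transcript, quantified as FAM fluorescence on capillary electrophoresis, served as readout. HepG2 cells expressing exogenous GAL4-chimera reporter constructs were exposed for 24 h. Gain of signal over DMSO was evaluated.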

Assay [7] is described as follows: ATG_M_32_TRANS: Attagene TRANS-FACTORIAL HepG2 Assay for M32 Transcription Factor (Internal Marker) (AID 2282984).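 Note: transcript level of a background control reporter unit measured by RT-PCR and capillary electrophoresis.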 The following applies: HepG2 Attagene TRANS M32 internal marker reporter. In outline:
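Internal background reporter in transfected HepG2: after 24 h chemical exposure, RNA reverse-transcribed, reporter cDNA amplified, fluorescently labelled and HpaI-cut, then sized by capillary electrophoresis. Gain of signal fitted against DMSO control.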

Assay [8] has as its target Transcriptional activator Myb (Homo sapiens) (UniProt P10242). Put plainly: ATG_Myb_CIS: Attagene CIS-FACTORIAL HepG2 Assay for human Myeloblastosis (Myb) Proto-Oncogene Transcription Factor (AID 2282986; active = hit-call score of the fitted dose curve at least 0.9, where 1 is the maximum; inactive = score below 0.9). To be noted: HepG2 Attagene CIS-FACTORIAL Myb reporter transcription; actives raise or lower the signal. The gist of the method: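 Fluorescence signals from capillary electrophoresis of RT-PCR-amplified reporter cDNA give the read-out. Cells: HepG2 transfected with multiple cis-regulated reporter units. Exposure lasts 24 hours; DMSO defines baseline for gain or loss of signal.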

Assay [9] has as its target Nuclear respiratory factor 1 (Homo sapiens) (UniProt Q16656). Put plainly: ATG_NRF1_CIS: Attagene CIS-FACTORIAL HepG2 Assay for human Nuclear Respiratory Factor 1 (NRF1) Orphan Gene (AID 2282987; active = hit-call score of the fitted dose curve at least 0.9, where 1 is the maximum; inactive = score below 0.9). To be noted: HepG2 NRF1 cis-element reporter, Attagene multiplex; actives raise or lower the signal. In outline:
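Transcriptional reporter readout, one component of a 52-endpoint multiplexed HepG2 panel. Exposure 24 h; mRNA detected via RT-PCR and fluorescent capillary electrophoresis; fitting in both directions against DMSO.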

In assay [10] the target is Nuclear receptor subfamily 4 group A member 2 (Homo sapiens) (UniProt P43354). The assay is described as follows: ATG_NURR1_TRANS: Attagene TRANS-FACTORIAL HepG2 Assay for human Nuclear Receptor Related Protein 1 (NURR1) (AID 2282985). The following applies: HepG2 Attagene TRANS reporter, mRNA readout. The gist of the method: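 Reporter transcript induction, measured by RT-PCR with fluorescent labelling, HpaI digestion and capillary electrophoresis, after 24 hr dosing of human HepG2 cells transiently expressing an exogenous NR-Gal4 fusion with GAL4-UAS-driven reporters; DMSO as baseline.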

Molecules are shown by their SMILES. Records with an inconclusive call do not appear. The source holds several records for some structures; these can differ, active in one and inactive in another. Calls of active or inactive are those of the source. Rule for the calls, unless noted: active = hit-call score of the fitted dose curve at least 0.9, where 1 is the maximum; inconclusive = response in the unintended direction; inactive = score below 0.9.

Chain of Bile acid receptor (Homo sapiens) (Q96RI1 whole entry, looked up, the tested form may be a part): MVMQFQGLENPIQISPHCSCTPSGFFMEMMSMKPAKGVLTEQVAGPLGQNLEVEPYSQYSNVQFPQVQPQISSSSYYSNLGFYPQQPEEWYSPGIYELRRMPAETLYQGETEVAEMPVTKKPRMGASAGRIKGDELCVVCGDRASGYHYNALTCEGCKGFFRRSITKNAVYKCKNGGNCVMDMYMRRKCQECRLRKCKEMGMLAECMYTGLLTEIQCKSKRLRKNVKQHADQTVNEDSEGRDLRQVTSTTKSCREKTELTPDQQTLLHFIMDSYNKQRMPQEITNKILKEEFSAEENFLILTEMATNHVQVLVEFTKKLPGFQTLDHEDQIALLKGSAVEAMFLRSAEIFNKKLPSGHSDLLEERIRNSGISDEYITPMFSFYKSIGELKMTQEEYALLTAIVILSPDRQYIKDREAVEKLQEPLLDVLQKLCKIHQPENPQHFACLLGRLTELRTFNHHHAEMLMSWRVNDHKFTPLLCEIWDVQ
Chain of Oxysterols receptor LXR-beta (Homo sapiens) (P55055 whole entry, looked up, the tested form may be a part): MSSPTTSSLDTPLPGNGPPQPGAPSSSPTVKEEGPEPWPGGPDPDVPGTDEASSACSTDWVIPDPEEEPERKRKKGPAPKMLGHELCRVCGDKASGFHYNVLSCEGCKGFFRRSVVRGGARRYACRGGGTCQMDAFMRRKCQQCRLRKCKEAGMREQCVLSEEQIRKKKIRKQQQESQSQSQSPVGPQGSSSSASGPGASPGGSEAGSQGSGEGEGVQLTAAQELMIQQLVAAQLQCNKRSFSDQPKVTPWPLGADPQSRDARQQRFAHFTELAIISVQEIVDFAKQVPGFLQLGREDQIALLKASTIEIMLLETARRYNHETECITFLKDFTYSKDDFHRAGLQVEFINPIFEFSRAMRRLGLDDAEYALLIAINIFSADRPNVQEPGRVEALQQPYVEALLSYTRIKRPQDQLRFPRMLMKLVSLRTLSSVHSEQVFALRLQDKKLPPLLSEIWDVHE
Chain of Hepatocyte nuclear factor 4-alpha (Homo sapiens) (P41235 whole entry, looked up, the tested form may be a part): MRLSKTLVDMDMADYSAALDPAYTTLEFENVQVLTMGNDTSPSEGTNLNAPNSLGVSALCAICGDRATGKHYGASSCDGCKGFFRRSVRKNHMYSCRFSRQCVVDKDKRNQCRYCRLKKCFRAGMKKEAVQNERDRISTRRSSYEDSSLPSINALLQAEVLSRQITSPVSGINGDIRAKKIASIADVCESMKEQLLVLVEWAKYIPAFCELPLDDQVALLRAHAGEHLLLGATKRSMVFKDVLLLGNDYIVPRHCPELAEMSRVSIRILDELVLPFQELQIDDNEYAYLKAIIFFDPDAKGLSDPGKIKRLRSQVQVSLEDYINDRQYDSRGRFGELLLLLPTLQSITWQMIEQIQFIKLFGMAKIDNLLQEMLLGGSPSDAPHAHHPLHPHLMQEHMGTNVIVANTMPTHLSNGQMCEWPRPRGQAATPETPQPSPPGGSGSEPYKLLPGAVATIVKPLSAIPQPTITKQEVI
Chain of Oxysterols receptor LXR-alpha (Homo sapiens) (Q13133 whole entry, looked up, the tested form may be a part): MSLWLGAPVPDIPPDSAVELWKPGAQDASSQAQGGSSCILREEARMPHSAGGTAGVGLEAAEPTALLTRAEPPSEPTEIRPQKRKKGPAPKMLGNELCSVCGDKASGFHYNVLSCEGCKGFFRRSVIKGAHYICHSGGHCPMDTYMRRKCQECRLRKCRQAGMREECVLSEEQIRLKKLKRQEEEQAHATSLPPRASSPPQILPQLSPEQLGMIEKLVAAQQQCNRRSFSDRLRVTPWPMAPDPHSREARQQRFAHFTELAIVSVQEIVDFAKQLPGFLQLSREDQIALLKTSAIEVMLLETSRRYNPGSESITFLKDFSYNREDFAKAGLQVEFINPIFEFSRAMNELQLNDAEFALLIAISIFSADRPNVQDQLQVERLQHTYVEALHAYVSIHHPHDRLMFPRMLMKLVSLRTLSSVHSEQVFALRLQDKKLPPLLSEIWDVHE
Chain of Nuclear respiratory factor 1 (Homo sapiens) (Q16656 whole entry, looked up): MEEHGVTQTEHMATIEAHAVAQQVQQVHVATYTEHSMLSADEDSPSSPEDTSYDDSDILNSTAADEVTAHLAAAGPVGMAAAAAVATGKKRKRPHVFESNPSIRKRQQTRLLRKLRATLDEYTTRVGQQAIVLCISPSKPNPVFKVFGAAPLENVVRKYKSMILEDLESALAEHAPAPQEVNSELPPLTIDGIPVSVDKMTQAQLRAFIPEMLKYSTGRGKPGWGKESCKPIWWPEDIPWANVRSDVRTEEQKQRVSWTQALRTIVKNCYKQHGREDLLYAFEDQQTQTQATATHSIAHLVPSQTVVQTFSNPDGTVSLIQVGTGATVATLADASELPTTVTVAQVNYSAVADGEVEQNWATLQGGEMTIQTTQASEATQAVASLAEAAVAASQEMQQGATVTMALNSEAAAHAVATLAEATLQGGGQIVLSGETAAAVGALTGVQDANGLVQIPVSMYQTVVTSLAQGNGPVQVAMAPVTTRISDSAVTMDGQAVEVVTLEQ
Chain of Nuclear receptor subfamily 4 group A member 2 (Homo sapiens) (P43354 whole entry, looked up, the tested form may be a part): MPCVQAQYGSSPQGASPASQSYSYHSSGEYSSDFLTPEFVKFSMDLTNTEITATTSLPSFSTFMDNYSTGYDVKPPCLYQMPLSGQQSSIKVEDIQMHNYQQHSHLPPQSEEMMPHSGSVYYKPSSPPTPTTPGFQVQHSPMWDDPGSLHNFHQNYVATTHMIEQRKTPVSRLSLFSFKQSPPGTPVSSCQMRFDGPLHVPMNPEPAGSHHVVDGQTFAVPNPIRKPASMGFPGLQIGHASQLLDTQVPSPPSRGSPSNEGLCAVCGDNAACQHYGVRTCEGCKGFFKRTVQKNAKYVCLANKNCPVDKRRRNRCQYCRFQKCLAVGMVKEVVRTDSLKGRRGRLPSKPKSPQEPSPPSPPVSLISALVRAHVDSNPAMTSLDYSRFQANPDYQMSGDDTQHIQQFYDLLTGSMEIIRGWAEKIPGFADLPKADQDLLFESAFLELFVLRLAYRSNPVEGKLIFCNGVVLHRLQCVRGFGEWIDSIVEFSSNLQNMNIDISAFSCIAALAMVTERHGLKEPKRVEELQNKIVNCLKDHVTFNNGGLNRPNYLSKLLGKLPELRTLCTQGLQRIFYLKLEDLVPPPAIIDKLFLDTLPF
Chain of Transcriptional activator Myb (Homo sapiens) (P10242 whole entry, looked up): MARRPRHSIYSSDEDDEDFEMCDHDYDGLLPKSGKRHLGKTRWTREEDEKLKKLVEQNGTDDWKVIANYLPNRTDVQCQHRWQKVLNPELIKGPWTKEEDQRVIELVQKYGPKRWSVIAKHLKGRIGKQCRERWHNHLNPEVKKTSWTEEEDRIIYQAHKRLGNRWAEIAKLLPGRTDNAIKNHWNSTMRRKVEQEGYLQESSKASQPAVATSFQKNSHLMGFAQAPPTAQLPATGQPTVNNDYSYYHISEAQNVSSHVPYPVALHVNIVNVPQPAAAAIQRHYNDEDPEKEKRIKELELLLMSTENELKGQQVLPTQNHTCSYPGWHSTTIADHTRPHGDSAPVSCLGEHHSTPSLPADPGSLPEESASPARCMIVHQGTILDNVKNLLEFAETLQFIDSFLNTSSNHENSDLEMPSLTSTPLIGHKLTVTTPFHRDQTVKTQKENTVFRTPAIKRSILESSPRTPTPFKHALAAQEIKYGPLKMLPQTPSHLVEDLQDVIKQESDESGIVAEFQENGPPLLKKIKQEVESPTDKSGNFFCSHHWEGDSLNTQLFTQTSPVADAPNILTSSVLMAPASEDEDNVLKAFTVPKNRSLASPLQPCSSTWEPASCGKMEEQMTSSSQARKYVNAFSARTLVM
Chain of Glucocorticoid receptor (Homo sapiens) (P04150 whole entry, looked up, the tested form may be a part): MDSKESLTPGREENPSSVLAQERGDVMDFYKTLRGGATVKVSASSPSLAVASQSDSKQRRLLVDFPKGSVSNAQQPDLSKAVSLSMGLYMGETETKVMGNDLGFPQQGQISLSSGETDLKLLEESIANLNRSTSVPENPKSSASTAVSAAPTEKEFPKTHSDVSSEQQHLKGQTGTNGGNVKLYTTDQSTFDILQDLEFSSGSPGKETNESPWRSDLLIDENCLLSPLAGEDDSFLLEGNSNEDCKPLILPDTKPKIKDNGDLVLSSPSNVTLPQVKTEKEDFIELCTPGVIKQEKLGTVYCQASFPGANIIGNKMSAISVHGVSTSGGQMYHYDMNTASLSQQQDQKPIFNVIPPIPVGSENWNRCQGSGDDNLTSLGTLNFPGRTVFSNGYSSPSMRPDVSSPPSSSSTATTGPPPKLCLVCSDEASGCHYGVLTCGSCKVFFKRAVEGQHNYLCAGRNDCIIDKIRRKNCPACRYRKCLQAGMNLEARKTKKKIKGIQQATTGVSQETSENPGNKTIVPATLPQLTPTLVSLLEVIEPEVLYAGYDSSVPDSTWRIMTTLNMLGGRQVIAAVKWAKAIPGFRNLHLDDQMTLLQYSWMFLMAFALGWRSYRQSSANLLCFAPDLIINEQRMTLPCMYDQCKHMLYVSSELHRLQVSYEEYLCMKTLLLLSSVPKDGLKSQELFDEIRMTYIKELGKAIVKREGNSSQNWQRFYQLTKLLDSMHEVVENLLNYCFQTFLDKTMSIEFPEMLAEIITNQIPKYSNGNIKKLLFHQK

In general, AC50 refers to the midpoint of the concentration-response curve, whichever way the signal moves. For the molecule `CC(C)(C)c1cc(C(C)(C)C)c(O)c(C(C)(C)C)c1`, the molecule was called inactive in assay [1], in assay [2], in [3], in assay [4], in assay [5] and in assay [6]. The call in [7], in [8] and in assay [9] was inactive. In addition, the AC50 in assay [2] was 27.8 µM (active).
Take `Cc1cc(CCN2CCN(c3nsc4ccccc34)CC2)cc2c1NC(=O)CC2(C)C`: the molecule was classed as inactive in assay [1], in assay [2], in assay [4], in [5], in assay [6] and in assay [8]. Besides, the molecule was called inactive in assay [9].
On to `Oc1cc2ccccc2c2ccccc12`, for which the result in assay [1], in assay [3], in assay [4], in assay [6], in assay [7] and in assay [10] was inactive. Also, the outcome in [8] and in assay [9] was inactive. Moreover, the AC50 in [6] was 50.8 µM (active).
As for `CCCCCCCCCCCCCCCS(=O)(=O)Oc1ccccc1`, the molecule was classed as inactive in assay [2], in assay [4], in assay [5], in assay [6], in [8] and in assay [9].
In the case of `CN1CCC[C@H]1c1cccnc1`, the outcome in [4], in [5], in [6], in assay [7], in [8] and in assay [9] was inactive.
As for `CCCCCCCC(=O)O`, the molecule was classed as inactive in assay [1], in [4], in assay [5], in assay [6], in assay [8] and in [9].
`COc1cc(CCC(=O)CC(=O)CCc2ccc(O)c(OC)c2)ccc1O`: the outcome in [2], in [4], in assay [5], in assay [10] and in assay [9] was inactive. Further, the AC50 in assay [8] is 67.6 µM (active).
For the molecule `C[C@@H]1C[C@H]2[C@@H]3CCC4=CC(=O)C=C[C@]4(C)[C@@]3(F)[C@@H](O)C[C@]2(C)[C@@]1(O)C(=O)COP(=O)(O)O`, the molecule was classed as inactive in [3], in assay [4], in assay [6], in assay [7], in assay [8] and in assay [9].
Consider `CCCCCCCCC(=O)O`, for which the call in assay [4], in [5], in assay [6], in assay [7], in assay [10] and in assay [8] was inactive. Further, the molecule was classed as inactive in assay [9].
In the case of `Cc1oc(-c2ccccc2)nc1CCOc1ccc(C[C@H](Nc2ccccc2C(=O)c2ccccc2)C(=O)O)cc1`, the outcome in assay [1], in [6], in assay [7] and in assay [8] was inactive. In assay [9], the half-maximal activity concentration (AC50) was 18.6 µM (active).
For the molecule `Oc1cccc(O)c1`, the call in [1], in assay [6], in assay [7] and in assay [9] was inactive. The AC50 in assay [4] was 0.00623 µM (active); in assay [8] it was 2.59 µM (active).
With `CC(O)C(=O)O` (configuration not stated), the molecule was called inactive in assay [2], in [3], in assay [4], in assay [5], in assay [6] and in [7]. Moreover, the call in assay [8] and in assay [9] was inactive.
In the case of `CCC(C)(C)C1CCC(O)CC1` (configuration not stated), the molecule was classed as inactive in [3], in [4], in assay [5], in assay [6], in assay [7] and in assay [8]. In assay [9], the call was inactive.
Take `CC(C)(C)c1ccc(O)c(C(C)(C)C)c1`: the outcome in assay [2], in assay [5], in assay [6], in assay [8] and in assay [9] was inactive. Moreover, the AC50 in assay [3] was 5.26 µM (active); in [4], 5.32 µM (active).
`OCCC(F)(F)C(F)(F)C(F)(F)C(F)(F)C(F)(F)C(F)(F)C(F)(F)C(F)(F)F`: the molecule was classed as inactive in assay [3], in assay [4], in assay [5], in assay [6], in assay [7] and in assay [10]. Also, the molecule was classed as inactive in assay [8] and in [9]. For the same molecule, in assay [9], the AC50 is 242 µM (active).
As to `CC[C@H](C)[C@@H](C(=O)O)n1sc2ccccc2c1=O`, the molecule was classed as inactive in assay [5], in assay [7], in [8] and in assay [9].
Turning to `COCC(C)O` (configuration not stated), the call in assay [1], in assay [3], in assay [4], in assay [6], in [7] and in [10] was inactive. In addition, the call in assay [8] and in [9] was inactive.

The record behind these values is PubChem BioAssay (EPA / NIEHS).
